Assay [1] can be described thus: BSK_CASM3C_SRB: Viability Assessment in the BioMAP Diversity Plus: CASM3C Assay (AID 2283050).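 Further: cells exposed to compound for 24 h.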 As to conditions: primary human coronary artery smooth muscle cells.
Read-out in assay [2]: Thrombomodulin, THBD (gene 7056)
Description: BSK_CASM3C_Thrombomodulin: BioMAP Diversity Plus: CASM3C Assay for Thrombomodulin Biomarker Activity (AID 2283051).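 Further: thrombomodulin protein level measured by ELISA 24 h after dosing.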 As to conditions: primary human coronary artery smooth muscle cells; actives raise or lower the signal.

Read-out in assay [3]: Tissue Factor, F3 (gene 2152)
Description: BSK_CASM3C_TissueFactor: BioMAP Diversity Plus: CASM3C Assay for Tissue Factor Biomarker Activity (AID 2283052).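 Further: cell surface tissue factor protein level read by ELISA.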 As to conditions: primary human coronary artery smooth muscle cells; actives raise or lower the signal.

Read-out in assay [4]: Interferon-gamma inducible Protein 10 (IP10), CXCL10 (gene 3627)
Description: BSK_hDFCGF_IP10: BioMAP Diversity Plus: hDFCGF Assay for Interferon-gamma inducible Protein 10 (IP10) Biomarker Activity (AID 2283053). As to conditions: primary human foreskin fibroblasts; actives raise or lower the signal. Put shortly:
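Chemical-treated human skin fibroblasts (primary) were sampled at 24 h for IP-10 by ELISA. Both increases and decreases relative to DMSO were scored.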

Read-out in assay [5]: Urokinase-type plasminogen activator receptor (uPAR), PLAUR (gene 5329)
Description: BSK_CASM3C_uPAR: BioMAP Diversity Plus: CASM3C Assay for Urokinase-type plasminogen activator receptor (uPAR) Biomarker Activity (AID 2283054).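 Further: cell-surface uPAR protein level quantified by ELISA.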 As to conditions: primary human coronary artery smooth muscle cells; actives raise or lower the signal.

Read-out in assay [6]: Vascular cell adhesion molecule 1 (VCAM1), VCAM1 (gene 7412)
Description: BSK_CASM3C_VCAM1: BioMAP Diversity Plus: CASM3C Assay for Vascular cell adhesion molecule 1 (VCAM1) Biomarker Activity (AID 2283055).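 Further: VCAM-1 protein level quantified by ELISA on the cells.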 As to conditions: primary human coronary artery smooth muscle cells; actives raise or lower the signal.

Read-out in assay [7]: Collagen III, COL3A1 (gene 1281)
Kind of assay: BSK_hDFCGF_CollagenIII: BioMAP Diversity Plus: hDFCGF Assay for Collagen III Biomarker Activity (AID 2283056). As to conditions: primary human foreskin fibroblasts; actives raise or lower the signal. In outline: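 Human foreskin fibroblast primary cultures sampled 24 h after dosing; Collagen III quantified by ELISA. Signal fitted bidirectionally against DMSO baseline.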

Read-out in assay [8]: Epidermal growth factor receptor (EGFR), EGFR (gene 1956)
Description: BSK_hDFCGF_EGFR: BioMAP Diversity Plus: hDFCGF Assay for Epidermal growth factor receptor (EGFR) Biomarker Activity (AID 2283057). As to conditions: primary human foreskin fibroblasts; actives raise or lower the signal. In outline:
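Cell-based multiplexed assay in primary human foreskin fibroblasts. EGFR is read by ELISA 24 h after treatment and compared with DMSO controls.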

Assay [9] in a line: BSK_hDFCGF_Proliferation: Cell Proliferation Assessment in the BioMAP Diversity Plus: hDFCGF Assay (AID 2283059).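 Further: curves fitted for both rise and fall of signal versus DMSO baseline.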 As to conditions: primary human foreskin fibroblasts. Put shortly:
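Primary human foreskin fibroblasts, sub-confluent; […]; 10% TCA fix, 0.1% SRB stain, A560 total protein. Gain/loss fitted bidirectionally vs DMSO control.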

Read-out in assay [10]: Interleukin-8 (IL8), CXCL8 (gene 3576)
Description: BSK_hDFCGF_IL8: BioMAP Diversity Plus: hDFCGF Assay for Interleukin-8 (IL8) Biomarker Activity (AID 2283058). As to conditions: primary human foreskin fibroblasts; actives raise or lower the signal. In outline: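 Primary human foreskin fibroblasts (hDFCGF system) dosed with chemical; IL-8 measured by ELISA 24 hours later. Bidirectional curve fitting relative to DMSO baseline; cytotoxicity tracked in parallel cultures by SRB total protein staining.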

Activity calls are given as the source filed them. How the source made its calls: active means hit-call score of the fitted dose curve at least 0.9, where 1 is the maximum; inactive means score below 0.9.

With `COc1cnc(OC)n2nc(NS(=O)(=O)c3c(OCC(F)F)cccc3C(F)(F)F)nc12`, the result in [1], in assay [2], in [3], in [4], in assay [5] and in [6] was inactive. Besides, the outcome in assay [7], in [8] and in assay [9] was inactive.
For `O=C(O)c1nc(Cl)ccc1Cl`, the outcome in assay [1], in [2], in assay [3], in assay [4], in assay [5] and in assay [6] was inactive. For the same compound, the outcome in [7] and in assay [8] was inactive.
As usually defined, the AC50 is the midpoint of the concentration-response curve, whichever way the signal moves. For `CCCCNC(=O)n1c(NC(=O)OC)nc2ccccc21`, the result in assay [1], in [3], in [5], in assay [6], in [7] and in assay [8] was inactive. For the same compound, the AC50 was 17.4 µM (active) in assay [2], 33.8 µM (active) in assay [4] and 15 µM (active) in assay [9].
For the compound `CNC(=S)S`, the outcome in assay [1], in assay [3], in [5], in assay [6], in assay [7] and in [8] was inactive. Besides, the outcome in assay [10] was inactive. Moreover, the AC50 in assay [2] is 9.42 µM (active); in [4], 20 µM (active).
In the case of `C#CCOS(=O)OC1CCCCC1Oc1ccc(C(C)(C)C)cc1` (stereo unspecified), the half-maximal activity concentration (AC50) is 20 µM (active) in assay [1]; 5.22 µM (active) in assay [2]; 7.97 µM (active) in [4]; 11.2 µM (active) in [5]; 1.27 µM (active) in [7]; 15.3 µM (active) in [10]. For the same compound, the outcome in assay [3], in assay [6] and in [8] was inactive.
`CCNc1nc(Cl)nc(NC(C)C)n1`: the outcome in [1], in [2], in assay [3], in assay [4], in assay [6] and in assay [7] was inactive. The result in assay [8] and in assay [10] was inactive. Besides, the AC50 in [5] was 20 µM (active).
`CCOP(=S)(OCC)SCn1c(=O)oc2cc(Cl)ccc21`: the result in [1], in assay [3], in assay [4], in assay [5], in [6] and in [8] was inactive. In addition, the outcome in assay [10] was inactive. Also, the values for the AC50 in assay [2] and in [7] were 19.9 µM (active) and 20 µM (active), respectively.
On to `C=CC1(C)OC(=O)N(c2cc(Cl)cc(Cl)c2)C1=O` (stereo unspecified), for which the result in assay [1], in [2], in [3], in [4], in [5] and in assay [6] was inactive. The result in [7], in [8] and in assay [9] was inactive.
In the case of `COC(=O)C=C(C)OP(=O)(OC)OC`, the result in [1], in assay [2], in [3], in assay [4], in assay [5] and in [6] was inactive. The result in assay [7], in assay [8] and in assay [9] was inactive.
Consider `CCOc1cc(Oc2ccc(C(F)(F)F)cc2Cl)ccc1[N+](=O)[O-]`, for which the outcome in assay [1], in assay [2], in assay [3], in assay [5] and in [6] was inactive. Further, the AC50 is 6.48 µM (active) in assay [4], 12.9 µM (active) in assay [7] and 14.2 µM (active) in [8].
Take `CN(C)C(=S)SSC(=S)N(C)C`: the outcome in [1], in assay [3] and in assay [5] was inactive. The AC50 in [2] was 9.88 µM (active); in assay [4], 2.74 µM (active); in assay [6], 11.5 µM (active); in [7], 6.36 µM (active); in assay [8] it was 5.9 µM (active); in assay [10] it was 7.67 µM (active).
As to `COc1nc(NC(C)C)nc(NC(C)C)n1`, the result in assay [1], in assay [2], in assay [3], in assay [4], in assay [5] and in assay [6] was inactive. Moreover, the result in assay [7], in assay [8] and in assay [9] was inactive.
Regarding `O=C(Nc1ccccc1)Nc1ccnc(Cl)c1`, the outcome in assay [1], in assay [2], in assay [3], in assay [4], in assay [5] and in assay [6] was inactive. Further, in assay [7], the outcome was inactive. The AC50 in assay [8] is 0.148 µM (active).
As for `Oc1ccccc1-c1ccccc1`, the outcome in [1], in assay [2], in [3], in assay [4], in assay [5] and in [6] was inactive. The outcome in assay [7], in assay [8] and in assay [9] was inactive.
Turning to `OC(c1ccc(Cl)cc1)(c1cncnc1)c1ccccc1Cl` (stereo unspecified), the outcome in assay [1], in [3], in assay [4], in [5], in assay [6] and in assay [7] was inactive. The outcome in [8] and in [10] was inactive. Besides, the half-maximal activity concentration (AC50) in [2] was 16.6 µM (active); in assay [9], 20 µM (active).
As to `CNC(=O)ON=CC(C)(C)SC`, the outcome in assay [1], in [2], in assay [3], in assay [6], in assay [7] and in assay [8] was inactive. Besides, the result in [9] was inactive. In addition, the AC50 in [4] was 5.4 µM (active); in [5], 0.148 µM (active).
Turning to `CS/C(C)=N/OC(=O)N(C)SN(C)C(=O)O/N=C(\C)SC`, the half-maximal activity concentration (AC50) in assay [1] is 31.2 µM (active); in [4], 8.62 µM (active); in [5], 31.5 µM (active); in assay [6], 30.8 µM (active); in assay [9] it was 3.73 µM (active). For the same compound, the result in assay [2], in assay [3], in [7], in assay [8] and in assay [10] was inactive.
With `CCON=C(CC)C1=C(O)CC(c2c(C)cc(C)cc2C)CC1=O` (stereo unspecified), the result in [1], in assay [2], in assay [3], in [4], in [5] and in assay [6] was inactive. Moreover, the result in [7], in assay [8] and in [10] was inactive.
For the compound `COP(N)(=O)SC` (stereo unspecified), the result in [1], in assay [2], in [3], in assay [4], in assay [5] and in assay [6] was inactive. For the same compound, the result in assay [7], in assay [8] and in [9] was inactive.
Turning to `CC1COC(Cn2cncn2)(c2ccc(Oc3ccc(Cl)cc3)cc2Cl)O1` (stereo unspecified), the result in assay [1], in [3], in assay [5] and in assay [6] was inactive. Further, the AC50 in assay [2] is 16.1 µM (active); in assay [4], 37.9 µM (active); in assay [7], 28.1 µM (active); in assay [8], 8.04 µM (active); in [9], 25 µM (active).
With `O=C(O)COc1nc(Cl)c(Cl)cc1Cl`, the outcome in assay [1], in assay [2], in assay [3], in [4], in assay [5] and in assay [6] was inactive. For the same compound, the outcome in assay [7] and in [8] was inactive.
With `C=CCC1=C(C)[C@@H](OC(=O)[C@@H]2[C@@H](C=C(C)C)C2(C)C)CC1=O`, the result in assay [1], in assay [2], in assay [3], in assay [5] and in assay [6] was inactive. For the same compound, the AC50 was 32.6 µM (active) in assay [4], 30.9 µM (active) in assay [7], 32.4 µM (active) in assay [8] and 33.1 µM (active) in assay [9].
On to `COc1nc(C)nc(NC(=O)NS(=O)(=O)c2ccccc2Cl)n1`, for which the outcome in [1], in assay [2], in [3], in assay [4], in assay [5] and in assay [6] was inactive. Also, the outcome in assay [7], in [8] and in assay [9] was inactive.
With `COC(=O)c1ccccc1C(=O)OC`, the result in assay [1], in assay [2], in [3], in assay [4], in assay [5] and in assay [6] was inactive. For the same compound, the result in assay [7], in assay [8] and in assay [10] was inactive.
In the case of `CON(C)C(=O)Nc1ccc(Cl)c(Cl)c1`, the result in [1], in assay [2], in assay [3], in assay [4], in assay [5] and in assay [6] was inactive. Further, the outcome in assay [7], in assay [8] and in assay [10] was inactive.
On to `CC1=C(C(=O)Nc2ccccc2)SCCO1`, for which the outcome in assay [1], in assay [2], in assay [3], in assay [4], in assay [5] and in assay [6] was inactive. Moreover, the result in [7] and in [8] was inactive.

(Values after PubChem BioAssay (EPA / NIEHS).)
